This is part of a sample that, as a whole, favours compounds with a hit. Of some 83,000 tested, about 20% had one in any assay.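 96-well plates, one dose, 48 hours. Percent growth reported; active if below 10.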 Active and inactive are the calls of the source.
Experiments:
Assay in all cases: NCI-60 one-dose screen, 48 h (100 = growth as untreated, 0 = no growth, -100 = all killed)
Settings in all cases: 10 µM unless noted
HT29 colon = test system: HT29 colon
SNB-75 CNS = test system: SNB-75 CNS
SNB-19 CNS = test system: SNB-19 CNS
U251 CNS = test system: U251 CNS
PC-3 prostate = test system: PC-3 prostate
LOX IMVI melanoma = test system: LOX IMVI melanoma
SK-MEL-28 melanoma = test system: SK-MEL-28 melanoma
SK-MEL-2 melanoma = test system: SK-MEL-2 melanoma
UACC-62 melanoma = test system: UACC-62 melanoma
SK-MEL-5 melanoma = test system: SK-MEL-5 melanoma

Measured: growth

Nc1ccc(S(=O)(=O)Nc2ncccn2)cc1
inactive: HT29 colon 105% | SNB-75 CNS 102% | SNB-19 CNS 105% | U251 CNS 106% | PC-3 prostate 97.7% | LOX IMVI melanoma 102% | SK-MEL-28 melanoma 118% | SK-MEL-2 melanoma 106%

COc1ccc(/C(=C2\O[C@@H]([C@H](O)CO)[C@H]3OC(C)(C)O[C@@H]23)c2cc(OC)c(OC)c(OC)c2)cc1O
inactive: HT29 colon 111% | SNB-75 CNS 55.9% | SNB-19 CNS 76.8% | U251 CNS 90.6% | PC-3 prostate 51.8% | UACC-62 melanoma 95.1% | SK-MEL-2 melanoma 77.5%

COc1cccc(CCC2C(=O)CCCC2=O)c1
inactive: HT29 colon 111% | SNB-75 CNS 108% | SNB-19 CNS 96.8% | U251 CNS 109% | PC-3 prostate 104% | LOX IMVI melanoma 117% | SK-MEL-28 melanoma 119% | SK-MEL-2 melanoma 112%

CN1CCN(CC(=O)Nc2nc3c(s2)Nc2cc(Cl)c(Cl)cc2NC3=O)CC1
inactive: HT29 colon 99.1% | SNB-75 CNS 96.3% | SNB-19 CNS 104% | U251 CNS 95% | PC-3 prostate 97.7% | UACC-62 melanoma 109% | SK-MEL-28 melanoma 111%

Cc1nn(-c2ccccc2)c2c1oc(=O)c1cc(Cl)ccc12
inactive: HT29 colon 101% | SNB-75 CNS 83.7% | SNB-19 CNS 99.2% | U251 CNS 105% | SK-MEL-5 melanoma 110% | UACC-62 melanoma 92.3% | LOX IMVI melanoma 105% | SK-MEL-28 melanoma 140%

COC1CC2CCC(C)C(O)(O2)C(=O)C(=O)N2CCCCC2C(=O)OC(C(C)CC2CCC(O)C(OC)C2)CC(=O)C(C)C=C(C)C(O)C(OC)C(=O)C(C)CC(C)/C=C/C=C/C=C1C (centres undefined)
inactive: HT29 colon 43.7% | SNB-75 CNS 13.5% | SNB-19 CNS 38.1% | U251 CNS 35.8% | PC-3 prostate 31.3% | UACC-62 melanoma 36.5% | LOX IMVI melanoma 39% | SK-MEL-28 melanoma 54.1% | SK-MEL-2 melanoma 35.9%

Cc1[nH]n(C(N)=S)c(=O)c1N=Nc1ccc(F)c(Cl)c1
inactive: HT29 colon 147% | SNB-75 CNS 119% | SNB-19 CNS 164% | U251 CNS 108% | SK-MEL-5 melanoma 95% | UACC-62 melanoma 84.6% | LOX IMVI melanoma 110% | SK-MEL-28 melanoma 116%

CCCCCCCC/C=C\CCCCCCCCOc1ccccc1CC(=O)NCC[N+]1(C)CCCC1
inactive: HT29 colon 18% | SNB-75 CNS 79% | SNB-19 CNS 60.4% | U251 CNS 47.6% | PC-3 prostate 17.5% | UACC-62 melanoma 67.1% | LOX IMVI melanoma 72% | SK-MEL-28 melanoma 96.7% | SK-MEL-2 melanoma 106%

O=C1OC(c2ccc(-c3ccccc3)cc2)=C/C1=C/c1cccs1
inactive: HT29 colon 125% | SNB-75 CNS 95.7% | SNB-19 CNS 131% | U251 CNS 100% | SK-MEL-5 melanoma 78.2% | UACC-62 melanoma 74.6% | LOX IMVI melanoma 99.4% | SK-MEL-28 melanoma 102%

C=CCCCCCCCCC(=O)[O][Sn]([CH2]CCC)([CH2]CCC)[CH2]CCC
active: HT29 colon -76.3% | SNB-75 CNS -98.2% | SNB-19 CNS -79.2% | U251 CNS -74% | PC-3 prostate -93.5% | UACC-62 melanoma -90.4% | LOX IMVI melanoma -90.9% | SK-MEL-28 melanoma -93.5% | SK-MEL-2 melanoma -71.2%

O=C(/C=C/c1cccnc1)NCCCCC1CCCN(C(=O)c2ccccc2)C1 (centres undefined)
inactive: HT29 colon 32.8% | SNB-75 CNS 87.7% | SNB-19 CNS 53.3% | U251 CNS 43.1% | PC-3 prostate 47.5% | UACC-62 melanoma 87.5% | SK-MEL-28 melanoma 73.1% | SK-MEL-2 melanoma 15.3%

O=C1c2ccccc2-c2c1nc1ccccc1[n+]2[O-]
inactive: HT29 colon 105% | SNB-75 CNS 103% | SNB-19 CNS 103% | U251 CNS 103% | PC-3 prostate 99.4% | UACC-62 melanoma 105% | LOX IMVI melanoma 101% | SK-MEL-28 melanoma 113% | SK-MEL-2 melanoma 107%

C[C@@H]1CC[C@H]2[C@@H](C)C(O)O[C@@H]3O[C@]4(C)CC[C@@H]1[C@]32OO4 (some centres undefined)
inactive: HT29 colon 17.7% | SNB-75 CNS 52.5% | SNB-19 CNS 57.7% | U251 CNS 25.5% | PC-3 prostate 15.1% | UACC-62 melanoma 31% | LOX IMVI melanoma 11.7% | SK-MEL-28 melanoma 78% | SK-MEL-2 melanoma 27%

C/C(=C\CCc1ccsc1)CC/C=C(\C)CCCN1CCN(CCO)CC1
active: HT29 colon -34.4% | U251 CNS 6.55% | UACC-62 melanoma -73.9%
inactive: SNB-75 CNS 42.7% | SNB-19 CNS 64% | PC-3 prostate 55.3% | SK-MEL-28 melanoma 58.1%

CCCCn1c(Cc2ccc(Cl)cc2)nc2cc(OC)c(OC)cc2c1=O
inactive: HT29 colon 107% | SNB-75 CNS 104% | SNB-19 CNS 150% | U251 CNS 88.5% | SK-MEL-5 melanoma 41% | UACC-62 melanoma 52.5% | LOX IMVI melanoma 79.9% | SK-MEL-28 melanoma 116%

CCC1=C(c2ccc(OC)cc2)C(C)Oc2cc(OC(C)=O)ccc21 (centres undefined)
inactive: HT29 colon 102% | SNB-75 CNS 71.9% | SNB-19 CNS 88.6% | PC-3 prostate 68.3% | UACC-62 melanoma 74% | LOX IMVI melanoma 90.6% | SK-MEL-28 melanoma 93.7% | SK-MEL-2 melanoma 89.7%
active: U251 CNS -0.227%

CCOc1nc(-c2ccccc2)cc2c(O)c(-c3nnco3)[nH]c(=O)c12
inactive: HT29 colon 69% | SNB-75 CNS 55.2% | SNB-19 CNS 72.1% | U251 CNS 32.7% | PC-3 prostate 43.4% | SK-MEL-28 melanoma 76.1%

NC(=O)c1ccccc1NC(=O)c1ccccc1Cl
inactive: HT29 colon 118% | SNB-75 CNS 92.8% | SNB-19 CNS 98.4% | U251 CNS 106% | SK-MEL-5 melanoma 106% | UACC-62 melanoma 97.4% | LOX IMVI melanoma 106% | SK-MEL-28 melanoma 112% | SK-MEL-2 melanoma 129%

CCOc1nc(-c2ccccc2)cc2c(O)c(C(=O)n3nc(C)cc3C)[nH]c(=O)c12
inactive: HT29 colon 104% | SNB-75 CNS 94.4% | SNB-19 CNS 102% | U251 CNS 99.5% | PC-3 prostate 101% | UACC-62 melanoma 110% | SK-MEL-28 melanoma 109%

COc1cc(C2CC(=O)Nc3c2cc(Br)c2ccccc32)cc(Br)c1OC (centres undefined)
active: HT29 colon 6.78% | SNB-75 CNS -42.7%
inactive: SNB-19 CNS 60.7% | U251 CNS 17.2% | PC-3 prostate 39% | UACC-62 melanoma 51.7% | LOX IMVI melanoma 28.3% | SK-MEL-28 melanoma 73% | SK-MEL-2 melanoma 58.7%

CSc1nnc(C2=CC(=O)c3ccccc3C2=O)n1-c1ccccc1
inactive: HT29 colon 110% | SNB-75 CNS 74.8% | SNB-19 CNS 91.5% | U251 CNS 76.5% | PC-3 prostate 86.7% | UACC-62 melanoma 84.1% | SK-MEL-28 melanoma 105%

OCc1nnn(-c2ccccc2)c1CO
inactive: HT29 colon 103% | SNB-75 CNS 94.8% | SNB-19 CNS 115% | U251 CNS 104% | SK-MEL-5 melanoma 107% | UACC-62 melanoma 101% | LOX IMVI melanoma 100% | SK-MEL-28 melanoma 128% | SK-MEL-2 melanoma 113%

CCCCSc1cc(C)nc(N)n1
inactive: HT29 colon 103% | SNB-75 CNS 81% | SNB-19 CNS 99.4% | U251 CNS 93.8% | SK-MEL-5 melanoma 101% | UACC-62 melanoma 93.9% | LOX IMVI melanoma 92% | SK-MEL-28 melanoma 113% | SK-MEL-2 melanoma 93.4%

O=C1CCCN1C1CCN(Cc2cc3ccccc3[nH]c2=O)c2ccccc21 (centres undefined)
inactive: HT29 colon 92.9% | SNB-75 CNS 79.3% | SNB-19 CNS 96.8% | U251 CNS 96.1% | SK-MEL-5 melanoma 86.1% | UACC-62 melanoma 85.5% | LOX IMVI melanoma 90.4% | SK-MEL-28 melanoma 103% | SK-MEL-2 melanoma 96.1%

COc1ccc(/C=C/C(=O)Nc2cccnc2Nc2ccc(F)cc2)cc1
inactive: HT29 colon 109% | SNB-75 CNS 97.3% | SNB-19 CNS 87.9% | U251 CNS 93.4% | SK-MEL-5 melanoma 87.2% | UACC-62 melanoma 86.6% | LOX IMVI melanoma 98.9% | SK-MEL-28 melanoma 98.6% | SK-MEL-2 melanoma 120%

CCC(C)CC(C)C(=O)c1c(O)ccn(OC)c1=O (centres undefined)
inactive: HT29 colon 124% | SNB-75 CNS 88% | SNB-19 CNS 78% | U251 CNS 60.6% | SK-MEL-5 melanoma 84% | UACC-62 melanoma 92.3% | LOX IMVI melanoma 32.4% | SK-MEL-28 melanoma 77.6% | SK-MEL-2 melanoma 102%

COc1cc2c(cc1OCCCOc1ccc(-c3cc4ccccc4c4ccccc34)cc1)N=C[C@@H]1CCCN1C2=O
active: HT29 colon -46.6% | SNB-75 CNS -78% | SNB-19 CNS -46.8% | U251 CNS -79.3% | SK-MEL-5 melanoma -80.2% | UACC-62 melanoma -83.6% | LOX IMVI melanoma -62.1% | SK-MEL-28 melanoma -62.2% | SK-MEL-2 melanoma -78.8%

O=C(/C=C/c1cc2ccccc2[nH]c1=O)c1ccc(Cl)cc1
active: HT29 colon 6.1% | LOX IMVI melanoma -69.2%
inactive: SNB-75 CNS 16.8% | SNB-19 CNS 47.6% | U251 CNS 24.8% | SK-MEL-5 melanoma 56.2% | UACC-62 melanoma 31.4% | SK-MEL-28 melanoma 80.1% | SK-MEL-2 melanoma 18.8%

COc1cc(/C=C/C(=O)c2ccc(F)cc2)ccc1OCCCCCOc1cc2c(cc1OC)C(=O)N1CCCC1C=N2 (centres undefined)
active: HT29 colon -18.8% | SNB-75 CNS -57.5% | SNB-19 CNS 2.88% | U251 CNS -77.5% | SK-MEL-5 melanoma -78.1% | UACC-62 melanoma -92.4% | LOX IMVI melanoma -94% | SK-MEL-28 melanoma -48% | SK-MEL-2 melanoma -18%

C[n+]1c2ccccc2c(Nc2ccc(N3CCCCC3)cc2)c2[nH]c3ccccc3c21
active: HT29 colon -85% | SNB-75 CNS -94% | SNB-19 CNS -89.8% | U251 CNS -98% | SK-MEL-5 melanoma -98.3% | UACC-62 melanoma -97.8% | LOX IMVI melanoma -86.2% | SK-MEL-28 melanoma -98.9% | SK-MEL-2 melanoma -97.9%

Cc1cc(N2CCOCC2)nc(N2CCOCC2)n1
inactive: HT29 colon 103% | SNB-75 CNS 94.4% | SNB-19 CNS 99.7% | U251 CNS 102% | SK-MEL-5 melanoma 102% | UACC-62 melanoma 99% | LOX IMVI melanoma 104% | SK-MEL-28 melanoma 113% | SK-MEL-2 melanoma 90.6%
